Paper PMC5540273 (PLoS ONE, 2017)

What was measured:
Details in all cases: concentration: 1 μM,replicates: in singlicate; n = 1
PIK3C2G = tested on: PIK3C2G
PIK3CA = tested on: PIK3CA
PIK3CB = tested on: PIK3CB
PIK3CD = tested on: PIK3CD
PIK3CG = tested on: PIK3CG
PIK4CB = tested on: T1, PIK4CB
T1 construct: gene PI4KB

PIKFYVE = tested on: PIKFYVE
PIM1 = tested on: PIM1
PIM2 = tested on: PIM2
PIM3 = tested on: PIM3
PIP5K1A = tested on: PIP5K1A
PIP5K1C = tested on: PIP5K1C
PIP5K2B = tested on: PIP5K2B
PIP5K2C = tested on: T2, PIP5K2C
T2 construct: gene PIP4K2C

PKAC-alpha = tested on: T3, PKAC-alpha
T3 construct: gene PRKACA

PKAC-beta = tested on: T4, PKAC-beta
T4 construct: gene PRKACB

PKMYT1 = tested on: PKMYT1
PKN1 = tested on: PKN1
PKN2 = tested on: PKN2
PLK1 = tested on: PLK1
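Also: KINOMEscan kinase panel screen.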

Structure (SMILES)	%Inh (PIK3C2G)	%Inh (PIK3CA)	%Inh (PIK3CB)	%Inh (PIK3CD)	%Inh (PIK3CG)	%Inh (PIK4CB)	%Inh (PIKFYVE)	%Inh (PIM1)	%Inh (PIM2)	%Inh (PIM3)	%Inh (PIP5K1A)	%Inh (PIP5K1C)	%Inh (PIP5K2B)	%Inh (PIP5K2C)	%Inh (PKAC-alpha)	%Inh (PKAC-beta)	%Inh (PKMYT1)	%Inh (PKN1)	%Inh (PKN2)	%Inh (PLK1)
CN(c1ccccc1CNc1nc(Nc2ccc3c(c2)CC(=O)N3)ncc1C(F)(F)F)S(C)(=O)=O	0%	0%	0%	0%	0%	0%	38%	0%	0%	0%	32%	0%	19%	9%	77%	63%	0%	85%	66%	0%
O=C(Nc1cccc(C(F)(F)F)c1)c1cccc(Oc2ccc3nccn3n2)c1	13%	98.1%	0%	17%	94.2%	39%	0%	0%	7%	0%	0%	17%	14%	10%	17%	7%	9%	81%	0%	50%
CCCC(=O)Nc1n[nH]c2ncccc12 [SB-601436]	0%	0%	0%	0%	7%	12%	0%	0%	0%	0%	24%	0%	39%	0%	0%	10%	0%	0%	9%	0%
C[C@@H](Oc1cc(-n2cnc3cc(-c4ccncc4)ccc32)sc1C(N)=O)c1ccccc1Cl [GSK479719]	0%	0%	0%	0%	0%	0%	27%	0%	0%	0%	0%	58%	21%	29%	0%	0%	0%	15%	44%	
CCn1c(-c2nonc2N)nc2cncc(Br)c21 [SB-738004]	12%	0%	21%	34%	11%	5%	39%	89%	0%	62%	54%	53%	28%	38%	11%	0%	6%	0%	4%	18%
CN(c1ccc2c(c1)nc(NCc1ccc(F)cc1)n2C)c1ccnc(Nc2ccc(CS(C)(=O)=O)cc2)n1.Cl [GW813244]	0%	27%	0%	0%	0%	0%	0%	18%	49%	15%	12%	0%	26%	52%	24%	14%	4%	18%	4%	0%
COc1cccc(OC)c1C(=O)Nc1cccc(-c2nn3ccccc3c2-c2ccnc(Nc3cccc(F)c3)n2)c1 [GSK361065]	24%	0%	0%	1%	0%	0%	42%	10%	0%	13%	0%	0%	0%	0%	23%	0%	5%	0%	13%	0%
CS(=O)(=O)c1cccc(CNc2nc(Nc3ccc4c(c3)[C@@H]3C[C@@H]4CNC3=O)ncc2C(F)(F)F)c1	0%	0%	0%	0%	0%	0%	24%	0%	0%	0%	52%	48%	93.3%	52%	0%	0%	0%	56%	22%	0%
CCNCC(Cc1ccccc1)NC(=O)c1cc(Br)c(-c2ccnc3[nH]ccc23)s1.Cl.Cl (stereo not drawn) [GSK1383280]	0%	0%	0%	0%	0%	12%	0%	22%	0%	5%	55%	38%	16%	36%	99.4%	99.3%	0%	39%	58%	0%
O=C1NCCc2[nH]c(-c3ccncc3)cc21	0%	7%	45%	0%	12%	20%	38%	28%	23%	37%	2%	12%	4%	0%	34%	32%	4%	77%	80%	
